Among all 5,500 compounds or so, about 2,000 (36%) were called active. Not shown: some 18% with an inconclusive outcome. Rule as the data show it: active = normalized growth mostly below about 0.91 (no sharp cut-off); inconclusive = no clear call, values can overlap the other calls; inactive = mostly above about 0.92. The list shows a part of the results.
Test: chemical genetic growth profiling, strain panel (AID 1159580);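 also: tested at 20 µM; growth read once vehicle control cultures reached saturation at 30 °C; 1 = growth at the plate median or of vehicle wells; lower values mean less growth of the strain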
Conditions: growth OD

Measured: normalized growth

COc1ccc2c(c1)[nH]c1c(C)nccc12
inactive: S. cerevisiae deletion strains, locus YJR075W, strain HOC1, active compounds read low 1.02 | S. cerevisiae deletion strains, locus YKL009W, strain mrt4, active compounds read low 0.954 | S. cerevisiae deletion strains, locus YKL068W, active compounds read low 0.978 | S. cerevisiae deletion strains, locus YKL085W, strain MDH1 (second series), active compounds read low 0.979 | S. cerevisiae deletion strains, locus YKL085W, strain MDH1, active compounds read low 0.979 | S. cerevisiae deletion strains, locus YKL160W, strain elf1, active compounds read low 0.996 | S. cerevisiae deletion strains, locus YKL190W, strain CNB1, active compounds read low 1.01 | S. cerevisiae deletion strains, locus YKR001C, strain vps1, active compounds read low 0.962 | S. cerevisiae deletion strains, locus YKR026C, strain gcn3, active compounds read low 0.978 | S. cerevisiae deletion strains, locus YKR091W, strain srl3, active compounds read low 0.996 | S. cerevisiae deletion strains, locus YLL001W, strain dnm1, active compounds read low 0.987 | S. cerevisiae deletion strains, locus YLL026W, active compounds read low 0.993 | S. cerevisiae deletion strains, locus YLL041C, strain sdh2, active compounds read low 0.993 | S. cerevisiae deletion strains, locus YLR027C, strain aat2, active compounds read low 0.992 | S. cerevisiae deletion strains, locus YLR039C, strain RIC1, active compounds read low 1.22 | S. cerevisiae deletion strains, locus YLR058C, strain SHM2, active compounds read low 1.01 | S. cerevisiae deletion strains, locus YLR102C, strain apc9, active compounds read low 0.981 | S. cerevisiae deletion strains, locus YLR113W, strain HOG1, active compounds read low 1 | S. cerevisiae deletion strains, locus YLR221C, strain rsa3, active compounds read low 0.995 | S. cerevisiae deletion strains, locus YLR258W, strain gsy2, active compounds read low 0.995 | S. cerevisiae deletion strains, locus YLR262C, strain YPT6 (second series), active compounds read low 1.03 | S. cerevisiae deletion strains, locus YLR262C, strain YPT6, active compounds read low 1.21 | S. cerevisiae deletion strains, locus YLR268W, strain sec22, active compounds read low 1 | S. cerevisiae deletion strains, locus YLR320W, strain mms22, active compounds read low 1 | S. cerevisiae deletion strains, locus YLR330W, strain CHS5, active compounds read low 0.997 | S. cerevisiae deletion strains, locus YLR342W, strain FKS1 (second series), active compounds read low 1.02 | S. cerevisiae deletion strains, locus YLR342W, strain FKS1, active compounds read low 1 | S. cerevisiae deletion strains, locus YLR357W, strain rsc2, active compounds read low 0.978 | S. cerevisiae deletion strains, locus YLR370C, strain arc18, active compounds read low 1 | S. cerevisiae deletion strains, locus YLR371W, strain rom2, active compounds read low 0.979 | S. cerevisiae deletion strains, locus YLR384C, strain iki3, active compounds read low 0.999 | S. cerevisiae deletion strains, locus YLR418C, strain cdc73, active compounds read low 1.03 | S. cerevisiae deletion strains, locus YML016C, strain PPZ1, active compounds read low 1.01 | S. cerevisiae deletion strains, locus YML032C, strain rad52, active compounds read low 0.926 | S. cerevisiae deletion strains, locus YML120C, strain ndi1, active compounds read low 1 | S. cerevisiae deletion strains, locus YML124C, strain tub3, active compounds read low 0.982 | S. cerevisiae deletion strains, locus YMR058W, strain fet3, active compounds read low 0.983 | S. cerevisiae deletion strains, locus YMR078C, strain ctf18, active compounds read low 0.976 | S. cerevisiae deletion strains, locus YMR125W, strain sto1, active compounds read low 0.975 | S. cerevisiae deletion strains, locus YMR129W, active compounds read low 0.988 | S. cerevisiae deletion strains, locus YMR205C, strain PFK2, active compounds read low 0.999 | S. cerevisiae deletion strains, locus YMR223W, strain ubp8, active compounds read low 0.962 | S. cerevisiae deletion strains, locus YMR231W, strain pep5, active compounds read low 1.01 | S. cerevisiae deletion strains, locus YMR263W, strain SAP30, active compounds read low 1.01 | S. cerevisiae deletion strains, locus YMR307W, strain GAS1, active compounds read low 1.12 | S. cerevisiae deletion strains, locus YNL067W, strain RPL9B, active compounds read low 0.971 | S. cerevisiae deletion strains, locus YNL071W, strain lat1, active compounds read low 0.991 | S. cerevisiae deletion strains, locus YNL128W, strain TEP1, active compounds read low 1.03 | S. cerevisiae deletion strains, locus YNL153C, strain GIM3, active compounds read low 1.02 | S. cerevisiae deletion strains, locus YNL183C, strain NPR1, active compounds read low 0.982 | S. cerevisiae deletion strains, locus YNL209W, strain ssb2, active compounds read low 0.996 | S. cerevisiae deletion strains, locus YNL233W, strain BNI4, active compounds read low 1.01 | S. cerevisiae deletion strains, locus YNL248C, strain rpa49, active compounds read low 0.966 | S. cerevisiae deletion strains, locus YNL250W, strain rad50, active compounds read low 0.986 | S. cerevisiae deletion strains, locus YNL271C, strain bni1, active compounds read low 0.991 | S. cerevisiae deletion strains, locus YNL298W, strain CLA4, active compounds read low 0.968 | S. cerevisiae deletion strains, locus YNL307C, strain MCK1, active compounds read low 0.967 | S. cerevisiae deletion strains, locus YNL322C, strain KRE1 (second series), active compounds read low 1 | S. cerevisiae deletion strains, locus YNL322C, strain KRE1, active compounds read low 1.01 | S. cerevisiae deletion strains, locus YNR049C, strain mso1, active compounds read low 0.997 | S. cerevisiae deletion strains, locus YNR052C, strain pop2, active compounds read low 0.961 | S. cerevisiae deletion strains, locus YOL006C, strain TOP1, active compounds read low 0.963 | S. cerevisiae deletion strains, locus YOL012C, strain htz1 1.03 | S. cerevisiae deletion strains, locus YOL147C, strain pex11, active compounds read low 0.984 | S. cerevisiae deletion strains, locus YOR001W, strain rrp6, active compounds read low 1.02 | S. cerevisiae deletion strains, locus YOR061W, strain CKA2, active compounds read low 1.04 | S. cerevisiae deletion strains, locus YOR069W, strain VPS5, active compounds read low 1 | S. cerevisiae deletion strains, locus YOR070C, strain gyp1, active compounds read low 0.995 | S. cerevisiae deletion strains, locus YOR080W, strain dia2, active compounds read low 1.01 | S. cerevisiae deletion strains, locus YOR083W, strain WHI5, active compounds read low 0.996 | S. cerevisiae deletion strains, locus YOR106W, strain vam3, active compounds read low 0.983 | S. cerevisiae deletion strains, locus YOR136W, strain idh2, active compounds read low 0.971 | S. cerevisiae deletion strains, locus YOR144C, strain elg1, active compounds read low 0.988 | S. cerevisiae deletion strains, locus YOR184W, strain ser1, active compounds read low 0.953 | S. cerevisiae deletion strains, locus YOR231W, strain MKK1, active compounds read low 1 | S. cerevisiae deletion strains, locus YOR265W, strain rbl2, active compounds read low 0.996 | S. cerevisiae deletion strains, locus YOR270C, strain vph1, active compounds read low 0.974 | S. cerevisiae deletion strains, locus YOR290C, strain snf2, active compounds read low 0.99 | S. cerevisiae deletion strains, locus YOR316C, strain cot1, active compounds read low 0.985 | S. cerevisiae deletion strains, locus YPL051W, strain arl3, active compounds read low 0.986 | S. cerevisiae deletion strains, locus YPL055C, strain LGE1, active compounds read low 1.02 | S. cerevisiae deletion strains, locus YPL078C, strain atp4, active compounds read low 0.995 | S. cerevisiae deletion strains, locus YPL106C, strain sse1, active compounds read low 0.972 | S. cerevisiae deletion strains, locus YPL240C, strain hsp82, active compounds read low 0.981 | S. cerevisiae deletion strains, locus YPL241C, strain CIN2, active compounds read low 1.01 | S. cerevisiae deletion strains, locus YPL256C, strain CLN2, active compounds read low 1.01 | S. cerevisiae deletion strains, locus YPR119W, strain clb2, active compounds read low 0.988 | S. cerevisiae deletion strains, locus YPR141C, strain kar3, active compounds read low 0.979 | S. cerevisiae deletion strains, locus YPR163C, strain tif3, active compounds read low 0.975 | S. cerevisiae deletion strains, locus YPR167C, strain met16, active compounds read low 1 | S. cerevisiae deletion strains, strain wtn01, active compounds read low 0.998 | S. cerevisiae strains, strain wild type, active compounds read low 0.998
